# Results taken from PubChem BioAssay AID624488 (Broad Institute, 2012).
# Results with a measured potency or affinity are listed apart. Activity calls are given as the source filed them.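 Rule for the calls: active = compounds that lower cell ATP signal, with a fitted half-maximal concentration within a set limit; inconclusive = flat curve with moderate signal loss, or poor fit; inactive = the rest.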
# Assay: A375 melanoma cell cytotoxicity, dose response, counter-screen for MITF inhibitor project, CellTiter-Glo luminescence, dry powder, set 6 (AID 624488)
# Settings: A375 viability, CellTiter-Glo ATP luminescence, 24 h; series mostly up to 35 µM; activity change, negative = cytotoxicity: at the top concentration
row,Structure (SMILES),"activity change, negative = cytotoxicity"
1,NC1=C(NS(=O)(=O)c2ccc(Br)cc2)C(=O)c2ccccc2C1=O,0.71% (inactive)
2,O=C1C=C(NS(=O)(=O)c2ccc(Br)cc2)C(=O)c2ccccc21,-4.1% (inactive)
3,O=C1C=C(NS(=O)(=O)c2cccs2)C(=O)c2ccccc21,-6.47% (inactive)
4,NC1=C(NS(=O)(=O)c2cccs2)C(=O)c2ccccc2C1=O,-7.64% (inactive)
5,NC1=C(NS(=O)(=O)c2ccc(Br)s2)C(=O)c2ccccc2C1=O,2.01% (inactive)
6,CNC1=CC(=O)c2ccccc2C1=O,-11.1% (inactive)
7,O=C1C=C(NS(=O)(=O)c2ccccc2)C(=O)c2ccccc21,-10.2% (inactive)
8,O=C1C(NS(=O)(=O)c2ccccc2)=C(c2ccccc2)C(=O)c2ccccc21,-12.8% (inactive)
